Reference: ChEMBL document CHEMBL3988442, “University of Dundee, Small-Polar-MMV Screening Library” (2021)

Legend:
[1] = molecular target: T1, Aspartate--tRNA(Asp/Asn) ligase (Mycobacterium tuberculosis (strain ATCC 25618 / H37Rv)) (UniProt P9WFW3); test: Assay for Asp RNA synthetase-1 from Mycobacterium tuberculosis; assay type: functional; set-up: scale not given: direction of the effect not stated beside the values; details: 30 µM; also: in the data most compounds retested in dose-response had high values
T1 sequence (whole entry): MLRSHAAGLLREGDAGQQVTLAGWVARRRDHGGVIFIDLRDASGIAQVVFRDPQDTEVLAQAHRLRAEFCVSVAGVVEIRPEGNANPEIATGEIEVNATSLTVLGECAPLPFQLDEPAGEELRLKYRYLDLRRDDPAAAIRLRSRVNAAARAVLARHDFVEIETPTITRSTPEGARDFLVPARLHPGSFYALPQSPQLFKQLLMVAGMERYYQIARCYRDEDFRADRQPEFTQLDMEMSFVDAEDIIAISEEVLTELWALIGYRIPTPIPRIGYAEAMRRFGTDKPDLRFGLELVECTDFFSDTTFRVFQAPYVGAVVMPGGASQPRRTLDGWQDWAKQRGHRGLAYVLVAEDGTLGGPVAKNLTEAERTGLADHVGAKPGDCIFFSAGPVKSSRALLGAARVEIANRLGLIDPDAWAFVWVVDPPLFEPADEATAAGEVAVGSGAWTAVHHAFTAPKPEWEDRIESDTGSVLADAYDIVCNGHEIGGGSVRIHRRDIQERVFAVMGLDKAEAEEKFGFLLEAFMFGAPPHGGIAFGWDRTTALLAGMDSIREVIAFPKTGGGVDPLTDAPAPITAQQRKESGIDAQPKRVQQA

[2] = molecular target: Shiga toxin 2 (Escherichia coli O157:H7) (UniProt P09385+P09386); test: E. coli 0.157:H7 Shiga Toxin SOP - stx2 screening assay; assay type: functional; set-up: scale not given: direction of the effect not stated beside the values; details: 30 µM

| SMILES | Percent Effect [1] [%] | Percent Effect [2] [%] |
| --- | --- | --- |
| CC(C)(NCC(=O)NCC(F)(F)F)c1ccc2c(c1)OCCO2 | -0.335 | 22.1 |
| CCO[C@@H]1CO[C@@]2(CCCN(C(=O)COc3ccccc3OC)C2)C1 | 1.03 | -25.3 |
| Cc1cc(-c2cnn(CCNC(=O)C3CCCO3)c2C2CC2)on1 (stereo not given) | -4.09 | 7.9 |
| CCC(NC(=O)CC(F)(F)F)c1ccccc1OCC(=O)N1CCCC1 (stereo not given) | 0.767 | -16.8 |
| CC(C)n1c(=O)nc2n1C(=O)N(c1ccc(F)cc1)C2 | 2.49 | 2.99 |
| CCc1ncncc1C(=O)NCCN1CCC(C)CC1 | -3.79 | 5.13 |
| Cc1noc(CCCC(=O)NC(C)c2ccccn2)n1 (stereo not given) | -1.28 | 16 |
| CCn1nc(C)c2ccn(CC(=O)NC3CCCC3)c(=O)c21 | 4.68 | 12.1 |
| Cn1cc(CN2CC[C@H]3O[C@H](C(=O)NCc4ccco4)CC[C@H]32)cn1 | 5.47 | -27.7 |
| CN1CCCC[C@@H]2[C@H]1[C@@H](c1ccccc1)CCN2C(=O)c1cnccn1 | 0.342 | -18.3 |
| CCN1CCCC1CN(CCN(C)C)S(=O)(=O)c1cccc(C#N)c1 (stereo not given) | 5.06 | -21 |
| COc1cccc(CC(=O)N2CCc3ncnc(NC(C)C)c3CC2)c1 | -0.351 | -3.19 |
| Cc1ncc2c(n1)CN(CCCc1nc3ccccc3o1)CC2 | 6.8 | -10.6 |
| Cc1ccoc1C(=O)N1C[C@H]2CCC[C@@]2(COCc2ccncc2)C1 | 6.22 | -14.5 |
| Cc1cccn2c(=O)cc(CN3CCCCC3Cn3cncn3)nc12 (stereo not given) | -0.0141 | -18.4 |
| COCCO[C@@H]1CCN(Cc2csc(C)n2)[C@H]1Cc1ccccc1 | 3.03 | 1.09 |
| CCc1n[nH]c(C2CN(CCc3ccncc3)CCO2)n1 (stereo not given) | -1.5 | 11.6 |
| O=C(C1CCOCC1)N1CC[C@H]2C[C@@H](c3ccncn3)O[C@@H]2C1 | 1.69 | -27.6 |
| O=C(CSc1nc2c(cnn2CCO)c(=O)[nH]1)N1CCCCCC1 | -7.88 | -8.39 |
| Cc1nc(CN2CCn3cc(CNC(=O)C4CCC4)nc3C2)cs1 | 11 | -50.1 |
| O=C(c1ccnnc1)N1C[C@@H](OCC2CCOCC2)[C@H]2OCCC[C@H]21 | -5.57 | -14.6 |
| CCC1CN(C(=O)c2ccccc2N2CCCC2)CCN1C(C)C (stereo not given) | -4.91 | 12.2 |
| Cc1ccsc1CNC(=O)Cc1c(C)nc2c(c1C)c(=O)[nH]n2C | -4.18 | 23.7 |

| SMILES | Percent Effect [1] [%] | Percent Effect [2] [%] |
| --- | --- | --- |
| CS(=O)(=O)NCc1cc2n(n1)CCCN(Cc1cccc(C#N)c1)C2 | 0.342 | 18.6 |
| CC(C(=O)NCCCN1CCCCCC1=O)n1cncn1 (stereo not given) | 2.08 | 20 |
| CN(Cc1ccc(F)cc1)CC1(O)CCN(C(=O)c2ccccc2)C1 (stereo not given) | 3.23 | -6.1 |
| CNC(=O)N1CCc2cc(C(=O)N(C)C)c(NCC3CC3)nc2CC1 | 1.99 | -3.46 |
| CCc1nnc(CN2CCN(C(=O)c3ccccn3)CC2)o1 | -0.577 | 21.4 |
| Cn1cnc(S(=O)(=O)NCCCN2CCCCCC2)c1Cl | 1.4 | 18.1 |
| Cc1ccc(N2CC3(CCN(c4nccs4)C3)C2)nn1 | -3.76 | -64.2 |
| CN(Cc1ccon1)C(=O)C1CC(=O)N(Cc2ccncc2)C1 (stereo not given) | 5.91 | 6.22 |
| COc1ccccc1OCC(=O)NS(=O)(=O)c1ccccc1F | 0.814 | -7.18 |
| CC(C(=O)NCc1ccc(N2CCNC(=O)C2)cc1)n1cncn1 (stereo not given) | 3.94 | -118 |
| Nc1nc(CN2CCOC(Cn3cncn3)C2)nc2ccccc12 (stereo not given) | -1.84 | 5.62 |
| Cc1ccoc1C(=O)N1C[C@@H]2[C@@H](C1)OCC(=O)N2Cc1cccnc1 | 2 | -12.8 |
| CCC(=O)N1Cc2nccn2CC(CN(C)Cc2cccnc2)C1 (stereo not given) | 7.49 | -5.95 |
| CCc1cc(NC2CCN(S(C)(=O)=O)CC2)n2nc(C)c(C)c2n1 | 1.78 | -16 |
| Cn1c(Cn2ccnc2)nnc1C1CCN(C(=O)C2(C)CC2)CC1 | -0.661 | -12.1 |
| CN(CC(=O)N(C)C1CCCCC1)C1CCc2ccccc21 (stereo not given) | 0.433 | 34.7 |
| CC(C)(C)c1n[nH]c(C2CN(C(=O)c3ccsc3)CCO2)n1 (stereo not given) | -2.97 | 7.5 |
| O=C(NCCn1ccnc1)N1CCCC1c1ccsc1 (stereo not given) | -7.57 | -9.24 |
| COCCN1CCCC1c1nccnc1Nc1nc(C)cs1 (stereo not given) | -3.52 | 0.955 |
| Cc1cc(C(F)(F)F)nn1CC(C)C(=O)Nc1ccncc1 (stereo not given) | 2.67 | -18.1 |
| CO[C@H]1CO[C@@]2(CCCN(C(=O)C3=CCCCC3)C2)C1 | 8.41 | -11.8 |
| CCc1nc(C2CCCN2C(=O)c2c[nH]c(C)n2)no1 (stereo not given) | -7.28 | 0.205 |
